Screening results deposited in PubChem BioAssay by National Center for Advancing Translational Sciences (NCATS).
NPC1 prom act = qHTS Assay for NPC1 Promoter Activators; Potency, µM (highest dose often 9.22 µM), for the others: at the highest dose activation, hits mostly activators; 320,000 tested, 2.4% active; Huh7 NPC1 promoter luciferase reporter, 24 h; AID 485313, 2010; further: % of control where 0% means no effect; nearly all actives have a fitted effect of over 60% in size
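Stable NPC1-promoter luciferase Huh7 line; cpd (DMSO) 24 h, 37 °C, 5% CO2; Amplite luciferase reagent 10 min RT; luminescence readout. qHTS format.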
FLuc modulator = qHTS profiling assay for firefly luciferase inhibitor/activator using purifed enzyme and Km concentrations of substrates (counterscreen for miR-21 project). Luciferin 4-monooxygenase (Photinus pyralis), P08659. purified FLuc, Km substrates, luminescence inhibition. Potency, µM (doses to about 57.5 µM), for inactives: at the highest dose activity change, negative = inhibition, actives largely listed as inhibitors. 360,000 tested, 6.9% active. AID 588342, 2011;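 further: plate controls were vehicle for no effect and reference inhibitor for full effect; nearly all actives have a fitted effect of over 55% in size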
Target sequence (P08659 whole entry, looked up): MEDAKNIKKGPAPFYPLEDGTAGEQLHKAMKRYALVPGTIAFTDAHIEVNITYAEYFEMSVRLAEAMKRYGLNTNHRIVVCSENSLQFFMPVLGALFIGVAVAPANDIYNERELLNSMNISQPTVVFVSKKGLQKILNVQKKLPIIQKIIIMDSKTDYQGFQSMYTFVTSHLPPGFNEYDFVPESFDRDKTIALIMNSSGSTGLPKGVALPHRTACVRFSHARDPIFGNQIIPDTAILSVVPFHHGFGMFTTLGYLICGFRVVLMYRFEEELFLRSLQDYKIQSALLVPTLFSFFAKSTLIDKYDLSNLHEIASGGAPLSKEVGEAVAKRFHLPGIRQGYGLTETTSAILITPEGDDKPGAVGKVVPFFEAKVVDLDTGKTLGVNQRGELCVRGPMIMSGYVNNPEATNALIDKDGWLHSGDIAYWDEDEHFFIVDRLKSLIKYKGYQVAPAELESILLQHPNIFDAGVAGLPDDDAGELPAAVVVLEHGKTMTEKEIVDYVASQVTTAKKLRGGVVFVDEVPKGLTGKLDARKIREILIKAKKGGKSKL
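Biochemical qHTS of compounds, final roughly 60 µM downward over six points, against 10 nM purified firefly luciferase using Km concentrations of substrates (10 uM D-luciferin, 10 uM ATP) in Tris acetate pH 7.5 buffer; luminescence output.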
SMN2 splice up = qHTS Assay for Enhancers of SMN2 Splice Variant Expression; HEK293 SMN2-luciferase splicing reporter, luminescence, 30-36 h; Potency, µM (doses to about 46.1 µM), inactives show at the highest dose activity change, positive = activation, actives largely listed as activators; 210,000 tested, 2.8% active; AID 1458, 2008; further: % of control where 0% means no effect; nearly all actives have a fitted effect of over 55% in size
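HEK293 cells carry an SMN2 […]–luciferase reporter in which exon 7 inclusion puts luciferase in frame. Cells were plated 10-12 h before compound addition, then incubated 30-36 h at 37C. ONE-Glo luminescence was read; sodium butyrate at 4.5 mM final served as control.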
ELG1 genotox = qHTS screen for small molecules that induce genotoxicity in human embryonic kidney (HEK293T) cells expressing luciferase-tagged ELG1. HEK293T ELG1-luciferase reporter, luminescence, 16 h. Potency, µM (doses to about 46 µM), for inactives: at the top dose activity change, positive = activation, usual class: activators. 330,000 tested, 1.3% active. AID 504466, 2011; further: % of control where 0% means no effect; nearly all actives have a fitted effect of over 60% in size
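After overnight (16 hr) compound treatment at 37 °C, ELG1-luciferase HEK293T cells were lysed with ONE-Glo; luminescence quantified 30 min later at room temperature.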
Rab9 prom act = qHTS Assay for Rab9 Promoter Activators; Huh7 Rab9 promoter-luciferase reporter, luminescence, 24 h; Potency, µM (doses to about 9.22 µM), without a hit: top-dose activation, negative = inhibition, hits mostly activators; 320,000 tested, 2.8% active; AID 485297, 2010; further: % of control where 0% means no effect; nearly all actives have a fitted effect of over 60% in size
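Huh7 cells stably carrying a Rab9 promoter-luciferase reporter, 1500 cells per well in OP-MEM I with 10% FBS, treated with compound 24 hours at 37C. Luciferase activity read by luminescence after 10 minutes with Amplite reagent.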
Numbers without * were called inactive; ? = inconclusive; . = no result shown; [ ] = remark or other dose. Most compounds without a hit are left out; they make up all but 7.5% or so of the library. The call rests on the fitted dose curve; in most records, active means well fitted curve in the direction sought with a large enough effect; inconclusive means small, poorly fitted or top-dose-only effect, or another doubt; inactive means no such curve, though single readings can be large; an effect the other way counts as inactive or inconclusive. Potency means the concentration at half of the fitted maximal effect.

SMILES	NPC1 prom act	FLuc modulator	SMN2 splice up	ELG1 genotox	Rab9 prom act
CC(C)c1ccc(-n2cnn(-c3ncccc3[N+](=O)[O-])c2=O)cc1	1.12µM*	3.01µM*	7.94µM*	2.31µM*	0.891µM*
CCOc1ccc2nc(NS(C)(=O)=O)sc2c1	6.9%	16.9µM*	14.1µM*	?	1.4%
COc1ccc(-c2cc(C(=O)N3CCCCCC3)c3cc(C)ccc3n2)cc1	-5.9%	12µM*	.	-3.4%	4.6%
O=[N+]([O-])c1cccc(/C=N/N=C\c2ccccc2)c1	1.6%	3.38µM*	.	7.7%	-2.0%
O=C(COc1ccccc1Cl)OCc1cc(=O)n2nc(C3CCCCC3)sc2n1	.	-17.4%	.	.	.
CC(=O)Nc1cccc(OCC(=O)Nc2ccccc2)c1	3.55µM*	?	22.4µM*	10.3µM*	3.16µM*
O=C(c1cc(-c2ccc(Cl)cc2Cl)on1)N1CCCCCC1	0.708µM*	1.2µM*	.	4.61µM*	0.708µM*
CCOC(=O)c1ccc(CSc2nnc(N)s2)cc1	?	16.9µM*	?	23.1µM*	?
Cc1ccsc1C(=O)Nc1ccc(OCc2ccccc2)cc1	1.58µM*	1.51µM*	.	?	1.12µM*
COc1ccc2nc(NC(=O)CSc3n[nH]c(N)n3)sc2c1	?	9.53µM*	.	14.6µM*	?
CC(C)NC(=O)N(C)C[C@H]1Oc2ccc(NS(=O)(=O)c3ccccc3)cc2C(=O)N([C@H](C)CO)C[C@@H]1C	.	.	.	2.1%	.
COc1ccccc1N=Nc1nc(-c2ccccc2)c(-c2ccccc2)[nH]1	-2.9%	12µM*	0.3%	-6.9%	0.1%
Cc1ccccc1C(=O)NC1CCN(CC(=O)N2CCCCC2C)CC1 (stereo not drawn)	-5.0%	-1.2%	.	-3.2%	-1.5%
COC(=O)c1sccc1NC(=O)Nc1ccc(OC)cc1	17.8%	1.69µM*	.	?	20.3%
COc1cc2ccccc2nn1	-6.0%	5.4%	.	-2.6%	-3.1%
COc1ccc(/C=C2\CCC(C3CCCC3)C2=O)cc1Cn1cccn1 (stereo not drawn)	-1.4%	?	-23.2%	11.9%	-4.5%
O=Cc1ccc(-c2nc3ccccc3s2)o1	27.0%	10.7µM*	11.2µM*	?	?
CN(C1CCCCC1)S(=O)(=O)c1ccc2c(c1)c(=O)c(C(=O)NCc1ccccc1Cl)cn2C	.	1.7%	-12.1%	.	.
CCCCC(=O)N1CCc2cc(OC)c(OC)cc2C1COc1ccc(C(=O)OCC)cc1 (stereo not drawn)	.	2.1%	.	.	.
COc1ccccc1-c1nnc(-c2ccc(N3CCOCC3)cc2)o1	?	19µM*	5.62µM*	15.7%	?
CCOc1ccccc1CN1CCNC(=O)C1CC(=O)NCCCn1cccn1 (stereo not drawn)	-5.6%	-0.7%	.	3.0%	2.1%
CC(=O)C1CCCN(C(=O)c2ccc3oc(CCc4ccccc4)nc3c2)C1 (stereo not drawn)	?	?	.	?	2.51µM*
COc1ccc(OC)c(NC(=O)c2ccc3c(c2)OCO3)c1	15.2%	21.3µM*	.	7.9%	12.9%
Cc1ccc(Cl)c(NC(=O)CSc2n[nH]c(=O)n2C2CC2)c1Cl	0.9%	-2.1%	.	4.3%	-3.9%
O=C(COc1ccccc1C(=O)c1cnn(-c2ccccc2)c1)Nc1ccc2ccccc2c1	?	1.51µM*	12.6µM*	13.6%	?
SMILES	NPC1 prom act	FLuc modulator	SMN2 splice up	ELG1 genotox	Rab9 prom act
O=C(CSc1nnc(NC(=O)c2ccco2)s1)Nc1ccccc1Cl	2.3%	?	.	1.8%	4.2%
Nc1ccc2nc(-c3ccc(Cl)cc3)[nH]c2c1	?	1.9µM*	?	16.4µM*	?
Cc1ccc(C(=O)N/N=C\c2ccc[nH]2)cn1	1.4%	?	-21.0%	15.8%	1.1%
CCOc1cc(/C=N/Nc2nn3cnnc3c3ccccc23)ccc1O	25.3%	5.36µM*	.	8.3%	17.9%
O=C(c1cc2c(=O)oc3ccccc3c2s1)N1CCOCC1	18.1%	16.9µM*	10.4%	1.0%	22.0%
COc1ccc(/C(C)=N/NC(=O)c2cc(-c3cccnc3)nc3ccccc23)cc1	-2.2%	0.1%	14.5%	18.9%	-1.6%
CCCCn1nc(C(=O)Nc2ccccc2N2CCCC2)c2ccccc2c1=O	-5.4%	-0.3%	.	-2.2%	-2.3%
Fc1ccc(OCc2nc(-c3ccc(Br)o3)no2)c(F)c1	22.6%	16.9µM*	-2.1%	16.4%	16.0%
c1ccn(-c2ccc(-c3ccn[nH]3)cc2)c1	?	10.7µM*	?	18.2%	?
O=C(CSc1ccc2c(c1)OCCO2)N1CCN(c2ccccc2)CC1	-3.6%	1.4%	.	-6.9%	-6.6%
COc1ccc(/C=C/C2=CC(C)(C)NC(=S)N2)cc1OC	7.7%	-18.2%	-12.1%	2.1%	-4.6%
O=C(CS(=O)(=O)c1ccccc1)c1ccc2c(c1)OCCO2	2.82µM*	6.01µM*	-11.0%	?	2.82µM*
CC(=O)Nc1ccc(CNc2ncnc3ccc(-c4c(C)noc4C)cc23)cc1	-10.9%	-13.5%	.	4.11µM*	-2.4%
COc1cccc(-c2nnc(-c3ccccc3NC(=O)c3ccc(C(C)(C)C)cc3)o2)c1	-1.6%	2.39µM*	.	3.2%	13.7%
O=C(C[C@@H](c1ccccc1)N1CCCCC1)c1ccccc1	.	.	-14.3%[9.22 µM]	.	.
CCCCCn1nc(C(=O)N2CCc3ccccc32)c2ccccc2c1=O	-3.8%	0.3%	.	-1.5%	-5.9%
CN(C)c1ccc(/C=C(\Cl)c2nc3ccccc3s2)cc1	2.51µM*	1.2µM*	-110.8%	?	1µM*
O=C(Nc1ccc(-c2nc3cccnc3s2)cc1)c1ccco1	0.501µM*	1.07µM*	1.41µM*	0.92µM*	0.447µM*
COc1ccc(NC2=C(C)C(=O)CC2)cc1	-3.5%	3.2%	?	18.4µM*	0.6%
Cc1ccc(/C=C2\Sc3ccccc3C2=O)s1	?	0.426µM*	?	?	?
Cn1c(=O)c(-c2cccc(Cl)c2)nc2cncnc21	.	.	-8.6%	.	.
O=C(NCCSCc1c(F)cccc1Cl)C1CCN(S(=O)(=O)Cc2ccccc2)CC1	.	-6.0%	.	.	.
CC(Cc1cccs1)NC(=O)Nc1ccc(Cl)cc1 (stereo not drawn)	?	12µM*	14.4%	5.62µM*	?
COc1ccc(Nc2nc(NN)nc(Nc3ccc(OC)cc3)n2)cc1	5.8%	10.7µM*	.	-8.6%	-5.1%
Cc1ccc(NC(=O)c2ccncc2)cc1S(=O)(=O)N(C)C	0.7%	-4.9%	3.8%	0.1%	7.2%
Cc1ccc(Cc2ccc(C(=O)NNC(N)=S)o2)cc1	0.3%	-15.4%	.	2.5%	-7.6%
COc1ccc(Cc2nc3ccc(C(=O)N4CCCN(C=O)CC4)cc3o2)cc1	-0.3%	-8.6%	.	-3.5%	1.2%
Cc1ccc(C(=O)Nc2ccc(SC(F)F)cc2)s1	2.82µM*	6.75µM*	7.08µM*	?	1.26µM*
C[C@@H](CN=[N+]=[N-])CN1CC[C@H](C(C)(C)C)CCC1=O	-2.9%	-0.1%	.	-0.7%	-6.2%
